Pf growth 96h: Primary qHTS for delayed death inhibitors of the malarial parasite plastid, 96 hour incubation | P. falciparum luciferase reporter growth, 96 h | Potency, µM (titrated, usually from 28.7 µM), without a hit: at the top dose activity change, negative = inhibition, usual class: inhibitors | 6.9% of 320,000 active | AID 504834, 2011; note: % is set by controls: 0 for no effect and ±100 for the full control effect
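Luminescence readout: decreased luciferase signal marks inhibited growth of reporter-expressing P. falciparum in infected red cells (2% hematocrit, 0.05% parasitemia final), exposed to compound two generations (96 h, 37 C, 5% CO2).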
AMA1-RON2 inh: qHTS for Inhibitors of AMA1-RON; Towards Development of Antimalarial Drug Lead: Primary Screen; Plasmodium falciparum AMA1 (3D7) - RON2 peptide interaction; AlphaScreen AMA1-biotinylated RON2 peptide binding; AID 720542, 2013; Potency, µM (series often up to 58.2 µM), without a hit: at the highest dose activity change, negative = inhibition, hits mostly inhibitors; 0.2% of 360,000 active;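 note: 0% = vehicle wells and -100% = peptide control; nearly all actives have a fitted effect of over 45% in size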
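AMA1 (3D7) with his tag at 25 nM final met compounds first, then biotinylated RON2 peptide at 25 nM; detection used donor plus acceptor beads, 10 µg/mL apiece, read by AlphaScreen after 30 min at room temperature.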
HCV inhibitor: qHTS Assay for Inhibitors of Hepatitis C Virus (HCV); 3.4% of 340,000 active; Potency, µM (titrated, usually from 41.8 µM), for inactives: at the highest dose activity change, negative = inhibition, most hits filed as inhibitors; Huh7.5.1 HCVcc-Cre infection, luciferase reporter, 44 h; note: % is set by controls: 0 for no effect and ±100 for the full control effect
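1,000 cells/well; 4 h culture; + compound; + HCVcc-Cre (~0.5 moi); 44 h; luciferase substrate, RT 15 min; read 15 sec.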
NS1 function inh: qHTS Assay for Inhibitors of Influenza NS1 Protein Function; Potency, µM (highest dose often 46.1 µM), without a hit: at the top dose activity, positive = more growth; 0.4% of 270,000 active; calls by dose curve; note: actives are rising curves; nearly all actives have a fitted effect of over 50% in size
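Growth recovery, yeast-based: influenza A NS1 expressed in S. cerevisiae causes slow growth, and suppressors are detected by OD600. The parent strain without NS1 is used as positive control.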
Pf growth 48h: Primary qHTS for delayed death inhibitors of the malarial parasite plastid, 48 hour incubation; 5.9% of 310,000 active; Potency, µM (highest dose often 28.7 µM), inactives show at the highest dose activity change, negative = inhibition, actives largely listed as inhibitors; P. falciparum luciferase growth in erythrocytes, 48 h; note: % is set by controls: 0 for no effect and ±100 for the full control effect
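Erythrocytes infected with P. falciparum carrying an integrated firefly luciferase reporter (2% hematocrit, 0.1% parasitemia final) were exposed to compounds in RPMI 1640 with 0.5% Albumax at 37 C, 5% CO2. Growth inhibition was scored as reduced luminescence.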
SARS PLP yeast: qHTS of Yeast-based Assay for SARS-CoV PLP | Potency, µM (titrated, usually from 32.9 µM), for inactives: top-dose activity, positive = growth rescue, usual class: activators | 0.19% of 330,000 active | AID 485353, 2010 | S. cerevisiae expressing SARS-CoV PLpro, growth rescue; calls by dose curve; note: 0% is about no effect; nearly all actives have a fitted effect of over 55% in size
* hit, by the source's call; ? = inconclusive; / = not tested or not shown; [ ] = dose if it differs, or a comment. Only some compounds are listed: those with a hit (about 12% of all), similar ones and a draw of the others. Unless noted, calls come from the whole dose curve; as a rule, active = well fitted curve in the direction sought with a large enough effect; inconclusive = small, poorly fitted or top-dose-only effect, or another doubt; inactive = no such curve, though single readings can be large; an effect the other way counts as inactive or inconclusive. Potency is the fitted concentration of half-maximal effect.

SMILES | Pf growth 96h | AMA1-RON2 inh | HCV inhibitor | NS1 function inh | Pf growth 48h | SARS PLP yeast
Cc1cccc(C)c1Nc1nnc(SCC(=O)c2ccc(Br)s2)s1 | ? | -3.1% | -11.3% | 20.1% | -7.7% | ?
Cc1cc(C)nc(/N=C(\N)Nc2cccc([N+](=O)[O-])c2)n1 | 10.4µM* | 14.0% | ? | -5.3% | ? | 8.7%
COc1ccc([C@@H]2CC=C(C(=O)O)[C@H](c3ccccc3F)N2S(=O)(=O)c2ccccc2C)cc1 | ? | -6.1% | 21.2% | / | ? | 4.1%
O=C(Nc1ccc(Cl)c(Cl)c1)c1ccc(Cl)c(Cl)c1 | 91.6% | 3.7% | -17.9% | 4.2% | 77.5% | 1.7%
CCOC(=O)N1CCN(C(=O)COc2cc(=O)n(CC)c3ccccc23)CC1 | 35.6% | 8.2% | 3.5% | 5.5% | -11.6% | 3.0%
COc1ccccc1C(=O)NCCC(=O)NCc1ccncc1 | -16.6% | 26.3% | 6.6% | / | -15.6% | 4.9%
CC(C)C[C@H](NC(=O)OC(C)(C)C)c1nnc(SCc2cccc(F)c2)o1 | 10.4µM* | 54.4% | -13.8% | -51.0% | ? | -13.3%
Cc1nnsc1Sc1ccccc1C(=O)O | 33.2%[5.75 µM] | 1.1% | 8.5% | / | -39.2%[5.75 µM] | -0.4%
CCCNC(=O)C(Cc1ccccc1)NC(=O)c1ccc(-c2ccccc2)cc1 (stereo not drawn) | 1.47µM* | 25.3% | -3.6% | / | 0.4% | 1.8%
OCCCc1cn(-c2ccccc2)c2ccccc12 | ? | -17.2% | 10µM* | -4.2% | 12.4% | 0.0%
COc1ccc(N2CCN(C(=O)CSc3nnc4c(C)cc5c(C)cc(C)cc5n34)CC2)cc1 | -4.2% | -22.0% | ? | 11.9% | 2.94µM* | 1.5%
COc1ccc(C(=O)NCc2ccncc2)cc1S(=O)(=O)NCc1ccc(Cl)cc1 | 10.4µM* | 0.4% | -21.2% | / | ? | -1.4%
Cc1ccc(N(Cc2ccccc2)C(=O)c2ccc(C)c(S(=O)(=O)N3CCOCC3)c2)cc1 | 2.08µM* | -5.7% | 31.6µM* | / | 6.57µM* | 2.0%
CC(C)CCNC(=O)NC(=O)CSc1ncccn1 | 30.0% | 5.0% | -3.5% | / | 0.1% | -1.2%
COc1cccc(NS(=O)(=O)c2ccc3[nH]cc(C(=O)NCCN4CCOCC4)c(=O)c3c2)c1 | 6.5% | -0.5% | 14.4% | 3.4% | 13.1µM* | -3.2%
CC(C)CNc1nnnc2c1sc1nc(N3CCOCC3)c3c(c12)CCCC3 | 1.31µM* | -7.7% | 4.3% | 1.1% | 1.65µM* | -0.7%
O=C(CN(C(=O)CCC(=O)Nc1ccccn1)C1CCCC1)NCc1ccc(F)cc1 | 60.9% | 15.4% | 12.3% | -4.7% | 0.4% | -0.6%
COc1ccc(C(=O)N(C)C2CCCN(Cc3ccccc3F)C2)cc1C (stereo not drawn) | 5.22µM* | 5.1% | ? | 16.5% | ? | 5.6%
O=C(Nc1ccc(S(=O)(=O)Nc2ccc(Cl)cc2)cc1)C1CCCO1 (stereo not drawn) | / | 2.1% | 22.4µM* | -17.9% | -2.8% | 7.5%
COc1ccc(-n2c(COc3ccc(C)cc3)n[nH]c2=S)cc1 | 0.465µM* | 70.4% | 0.9% | 6.5% | -10.6% | 15.5%
Cn1c(=O)c2c(nc(CN3CCN(Cc4ccccc4)CC3)n2Cc2ccc(Cl)cc2)n(C)c1=O | 2.62µM* | -4.8% | ? | -6.9% | / | -2.8%
O=C(Nc1nc2ccccc2n1Cc1ccc(Cl)cc1)c1ccco1 | -20.0% | 108.1% | -14.7% | 7.7% | 11.7µM* | -26.2%
Cc1nc(CN2CCN(C(=O)c3ccc(C(C)(C)C)cc3)CC2)cs1 | 11.7µM* | 0.0% | ? | 3.4% | / | 9.3%
COc1ccc(CN2CCNC(=O)C2CC(=O)NCCc2cnccn2)cc1C (stereo not drawn) | 14.7µM* | 10.0% | 18.5% | 10.5% | 0.0% | 2.2%
O=C(c1ccc(COc2ccc(Cl)cc2)o1)N1CCN(Cc2ccc3c(c2)OCO3)CC1 | / | -29.0% | 8.91µM* | -57.6% | 0.3% | -0.4%
Cc1ccc(N(Cc2ccccc2)C(=O)c2ccc(S(=O)(=O)N3CCOCC3)cc2)cc1 | ? | -4.6% | -6.9% | / | 13.1µM* | 2.3%

Compound activity (PubChem)
